13 molecules from PubChem BioAssay can be followed below.

Test [1] deals with Human papillomavirus type 1a protein E7 (residues 44-93). The test is described as follows: HPV1a E7 fragment binders on microarrays, primary screen, biochemical, small-molecule microarray, residues 44-93, 635 nm fluorescence (AID 1108).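 Further: E7 fragment applied at 1 µg/mL in TBST for 1 h at 4 C; score combines spot fluorescence with its signal to noise ratio.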 As to conditions: small-molecule microarray binding, fluorescence 635 nm; higher = more signal.
A short description of test [2]: modulators of HCV replicon luciferase signal, primary screen, HCV replication inhibitor project, Huh7 cells, luciferase reporter (AID 1109).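 Further: huh7 hepatoma cells harbouring a luciferase neomycin HCV replicon reporter; luciferase luminescence as measure of HCV replicon replication; test concentration not given here.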 As to conditions: 48 h, higher = more signal. Background: Replicon systems follow genome replication, usually without infectious particles.
In test [3] the target is Left-right determination factor 2 (Homo sapiens) (UniProt O00292). The test is described as follows: LEFTY2 binders on small-molecule microarrays, primary screen, biochemical, small-molecule microarray, 635 nm fluorescence scan (AID 1110). As to conditions: LEFTY2 binding, higher = more signal.
Sequence of Left-right determination factor 2 (Homo sapiens) (O00292 whole entry, looked up): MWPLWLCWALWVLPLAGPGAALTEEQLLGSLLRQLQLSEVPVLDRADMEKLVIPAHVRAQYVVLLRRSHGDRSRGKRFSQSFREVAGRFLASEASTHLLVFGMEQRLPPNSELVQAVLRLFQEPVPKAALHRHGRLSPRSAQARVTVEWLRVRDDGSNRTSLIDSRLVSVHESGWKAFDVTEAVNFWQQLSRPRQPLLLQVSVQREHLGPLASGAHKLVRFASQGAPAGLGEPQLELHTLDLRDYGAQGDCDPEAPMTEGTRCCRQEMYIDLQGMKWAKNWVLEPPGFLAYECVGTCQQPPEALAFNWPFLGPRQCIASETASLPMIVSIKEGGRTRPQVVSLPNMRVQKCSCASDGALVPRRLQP
For test [4], the target named is Calmodulin-1 (Homo sapiens) (UniProt P0DP23). The test is described as follows: CALM1 binders on microarrays, EGTA buffer, profiling panel, biochemical, small-molecule microarray, Cy5-labelled CALM1 (AID 1111).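 Further: labelled calmodulin applied in Tris saline Tween buffer holding calcium plus EGTA and DTT.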 As to conditions: Cy5-CALM1 binding fluorescence, higher = more signal.
Test [5] shares this target. The test is described as follows: calcium-bound CALM1 binders on microarrays, profiling panel, artefact control for SMM control-protein annotation, biochemical, small-molecule microarray, Cy5-labelled CALM1, plus calcium (AID 1112).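 Further: score merges spot fluorescence with signal to noise from triplicate slides.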 As to conditions: Cy5-CALM1 binding fluorescence, higher = more signal.
The nature of test [6]: small-molecule microarray binders of probe aWnt5a, primary screen, biochemical, biotinylated probe, 635/667 nm fluorescence (AID 1113).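 Further: score merges 667 nm fluorescence intensity with signal-to-noise per printed feature.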 To be noted: higher = more signal.
A short description of test [7]: small-molecule microarray binders of probe aShh, primary screen, biochemical, biotinylated probe, 635/667 nm fluorescence (AID 1114).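 Further: probe is biotin-labelled aShh protein from a stem cell growth factor screen; measures binding of labelled protein to compounds printed on the slide; score merges feature fluorescence at 667 nm with signal-to-noise.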 As to conditions: higher = more signal.
Test [8] is described as follows: small-molecule microarray binders of probe aNog, primary screen, biochemical, biotinylated probe, 635/667 nm fluorescence (AID 1115).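 Further: probe is biotinylated aNog protein used at 0.15 µg/mL for 1 h at 4 C; z-score combines 667 nm fluorescence of each spot with its signal to noise.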 As to conditions: higher = more signal.
Test [9] addresses Torsin-1A-interacting protein 1 (Homo sapiens) (UniProt Q5JTV8). The test is described as follows: LAP1 binders from COS7 cell lysate, primary screen, small-molecule microarray, 635/667 nm fluorescence (AID 1116). As to conditions: COS7-hLAP1 lysate binding, 635 nm fluorescence, higher = more signal.
The target in test [10] is Alpha-bungarotoxin (Bungarus multicinctus) (UniProt P60615). The test is described as follows: alpha-bungarotoxin binders on microarray, profiling panel, artefact control for SMM control protein annotation, biochemical, small-molecule microarray, Alexa647 label, 635/667 nm fluorescence (AID 1117). As to conditions: alpha-BTX-A647 binding fluorescence, higher = more signal.
Sequence of Alpha-bungarotoxin (Bungarus multicinctus) (P60615 whole entry, looked up): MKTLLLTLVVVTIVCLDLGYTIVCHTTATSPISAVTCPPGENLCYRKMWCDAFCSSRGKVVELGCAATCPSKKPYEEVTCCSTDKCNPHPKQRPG

Sequence of Torsin-1A-interacting protein 1 (Homo sapiens) (Q5JTV8 whole entry, looked up): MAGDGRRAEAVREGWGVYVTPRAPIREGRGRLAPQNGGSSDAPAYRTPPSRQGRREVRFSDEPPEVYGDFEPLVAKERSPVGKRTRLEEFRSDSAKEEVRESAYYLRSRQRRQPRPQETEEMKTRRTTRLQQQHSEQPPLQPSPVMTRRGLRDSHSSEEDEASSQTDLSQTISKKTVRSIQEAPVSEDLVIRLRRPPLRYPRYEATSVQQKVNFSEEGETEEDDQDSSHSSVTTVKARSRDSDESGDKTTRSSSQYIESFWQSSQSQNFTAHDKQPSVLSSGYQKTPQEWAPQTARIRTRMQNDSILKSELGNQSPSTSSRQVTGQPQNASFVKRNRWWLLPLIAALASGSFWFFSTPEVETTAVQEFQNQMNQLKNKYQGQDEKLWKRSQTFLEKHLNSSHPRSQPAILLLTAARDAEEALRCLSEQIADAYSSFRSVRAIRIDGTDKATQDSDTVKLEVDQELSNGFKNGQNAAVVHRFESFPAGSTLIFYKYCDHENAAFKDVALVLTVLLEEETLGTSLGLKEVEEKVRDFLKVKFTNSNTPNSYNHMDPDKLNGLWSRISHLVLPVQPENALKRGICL

Take `C=CCOC(=O)[C@@H]1[C@H]2C(=O)O[C@H](c3ccccc3)[C@H](c3ccccc3)N2[C@H](c2ccc(OCCOC(=O)[C@H]3C[C@H]4C(=O)N[C@@H](CCCCN(C)C)C(=O)N4[C@H]3c3ccc(O)cc3)cc2)[C@@]12C(=O)Nc1ccc(I)cc12`: the composite z-score in [1] was 1.06; in [3], 1.17; in test [4] it was -0.842; in test [5], -0.972; in [6], 0.0317; in test [7], -0.0578. Further, the figures for the composite z-score in test [8], in test [9] and in test [10] were 0.219, 1.31 and 1.51, respectively. This molecule came in with a z-score in test [2] of -3.31.
For the molecule `CCOC(=O)C1=CC[C@@H](c2ccccc2)N(S(=O)(=O)c2ccc(C)cc2)[C@H]1c1ccccc1I`, the composite z-score was 0.77 in test [1]; 0.316 in test [3]; 1.82 in [4]; 0.944 in test [5]; -0.0195 in [6]; -0.0769 in test [7]. Further, the composite z-score in test [8] was -0.327; in test [9], 0.911; in [10] it was 1.19. For the same molecule, the z-score in test [2] was -0.839.
As for `COC(=O)[C@@]1(Cc2ccccc2)[C@H]2c3cc(C(=O)N(C)C)n(CCSC(=N)N)c3C[C@H]2CN1C(=O)c1ccccc1`, the composite z-score in test [1] is -0.98; in test [3], -0.76; in [4], 0.96; in test [5], 0.0575; in test [6], -0.0006; in test [7], -0.138. Further, the composite z-score in [8] was 1.39; in test [9], 3.21; in test [10] it was -0.351. The molecule also showed a z-score in [2] of -0.588.
Turning to `COCCn1c(C(=O)N(C)C)cc2c1C[C@H]1CN(C(=O)c3ccccc3)[C@@](Cc3ccc(OC)cc3)(C(=O)OC)[C@@H]21`, the composite z-score in test [1] turned out to be 1.38; in [3], 0.0756; in test [4] it was 0.572; in test [5], 0.25; in test [6] it was 0.0431; in [7], 0.204. Moreover, the values for the composite z-score in [8], in test [9] and in [10] were 0.919, 0.357 and 0.0924, respectively. This molecule also gave a z-score in test [2] of -1.27.
Take `C=CCNC(=O)[C@@H]1[C@H]2C(=O)O[C@H](c3ccccc3)[C@H](c3ccccc3)N2[C@H](c2ccc(OCCO)cc2)[C@@]12C(=O)Nc1ccc(C#CC3(O)CCCCCC3)cc12`: the composite z-score in test [1] was 1.12; in test [3] it was 0.367; in test [4], 0.92; in test [5], 0.0835; in test [6], -0.0203; in [7], -0.278. The composite z-score stood at 0.822 in [8], 0.699 in test [9] and 1.35 in test [10]. Moreover, in test [2], the z-score is -2.43.
For `O=C1C[C@@](C(=O)O)(c2ccc([N+](=O)[O-])cc2)[C@@H](c2ccc(CO)cc2)N1C1CCCCC1`, the composite z-score came out at 1.45 in test [1]; 0.245 in test [3]; 1.2 in test [4]; 0.161 in [5]; 0.0037 in test [6]; 0.116 in test [7]. For the same molecule, the composite z-score was -0.485 in test [8], 0.493 in test [9] and 1.07 in [10]. Further, the z-score in test [2] was -1.67.
`CC1CC/C=C\[C@H]2OC34C=CCN(C(C)(C)C)C(=O)[C@H]3N(CCCO)C(=O)[C@@H]4C2C(=O)O1` (stereo not given in full): the composite z-score in [1] is -0.0793; in test [3] it was -0.19; in test [4], -0.128; in test [5], 0.588; in test [6], -0.105; in [7], 0.0278. Further, the composite z-score was 0.0215 in [8], 1.42 in [9] and -1.18 in [10]. The z-score in [2] is -0.751.
For the molecule `COc1cc(C(O)C2C=CC3C(=O)N(c4ccccc4)C(=O)C3N2Nc2ccccc2F)cc(OC)c1OC` (stereo not given), the composite z-score in test [1] is 1.48; in test [3] it was 0.2; in [4], 1.05; in test [5], -0.383; in test [6], 0.0357; in test [7], -0.0146. In addition, the composite z-score in test [8] was 1.11; in test [9], 0.512; in test [10] it was 0.983. Besides, the z-score in test [2] was -0.892.
On to `CC(C)c1nc2cc(Br)ccc2c(=O)o1`, for which the composite z-score was 1.32 in test [1]; 0.371 in test [3]; 2 in [4]; 0.93 in test [5]; -0.0367 in test [6]; -0.427 in test [7]. For the same molecule, the figures for the composite z-score in test [8], in [9] and in test [10] were 0.418, 1.61 and 0.868, respectively. This molecule gave a z-score in test [2] of -0.559.
Turning to `CCOC(=O)C1=CC[C@@H](c2ccc(OC)cc2)N(S(=O)(=O)c2ccc(C)cc2)[C@H]1c1ccc(C)cc1`, the composite z-score in [1] is 1.33; in test [3] it was -0.0746; in test [4], 0.783; in test [5], 0.894; in test [6], 0.0509; in [7], 0.216. For the same molecule, the composite z-score was -0.201 in test [8], 0.467 in test [9] and 0.611 in test [10]. Also, the z-score in [2] was -0.12.
Regarding `CCOC(=O)C1=C[C@@H](C(C)(C)C)N(S(=O)(=O)c2ccc(C)cc2)[C@H]1c1ccc(C#N)cc1`, the composite z-score is 1.41 in test [1]; 0.282 in test [3]; 1.37 in test [4]; 0.226 in test [5]; 0.055 in [6]; -0.154 in test [7]. Besides, the composite z-score stood at 0.618 in test [8], 0.918 in test [9] and 1.09 in test [10]. The molecule further showed a z-score in [2] of -2.04.
Turning to `COc1cc(OC)c(C(O)C2C=CC3C(=O)N(c4ccccc4)C(=O)C3N2Nc2ccc(C(C)C)cc2)cc1Br` (stereo not given), the composite z-score in [1] turned out to be 1.22; in [3], 0.513; in test [4], 1.34; in test [5], 0.382; in test [6], 0.238; in test [7], 0.158. Moreover, the composite z-score in test [8] was determined as 1.68; in [9], 0.695; in test [10], 1.92. The same molecule showed a z-score in test [2] of -0.533.
Regarding `C=CC[C@@]1(C(=O)OC)N=C(c2ccc(OCCCO)cc2)O[C@@H]1c1ccccc1N=[N+]=[N-]`, the composite z-score in test [1] is 1.48; in test [3], 0.684; in test [4], 0.17; in [5], -0.483; in [6], 0.0433; in [7] it was 0.313. In addition, the figures for the composite z-score in test [8], in test [9] and in test [10] were 0.604, 1.66 and 1.43, respectively. In [2], this molecule showed a z-score of -0.992.
